Reference: the supplement of paper PMC8728848
About 410 targets per protein were measured; listed, in parts, are those with the strongest signals and a random draw of the rest.

Key:
Test in all cases: glycan array binding signal (z-score within array); higher = stronger binding
Conditions in all cases: glycan notation: IUPAC condensed, linker removed
[1] = molecular target: GalNAc(a1-3)GalNAc(a1-3)Gal(a1-4)Gal(b1-4)GlcNAc
Summary of the method: (§1)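 From the Consortium for Functional Glycomics database, 3228 arrays were curated, keeping only those whose protein sequence was available. Binding is given as a within-array Z-score averaged across arrays sharing a protein sequence and across linkers. Negative Z-scores can be read as non-binding.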

[2] = molecular target: GalNAc(a1-3)GalNAc(b1-3)Gal(a1-4)Gal(b1-4)GlcNAc
Summary of the method: as §1

Glc(b1-4)Glc = molecular target: Glc(b1-4)Glc
Summary of the method: as §1

Glc(b1-6)Glc = molecular target: Glc(b1-6)Glc
Summary of the method: as §1

GlcA(b1-3)Gal = molecular target: GlcA(b1-3)Gal
Summary of the method: as §1

[3] = molecular target: GlcA3S(b1-3)Gal(b1-4)GlcNAc(b1-3)Gal(b1-4)Glc
Summary of the method: as §1

[4] = molecular target: GlcNAc(a1-3)Gal(b1-4)GlcNAc
Summary of the method: as §1

[5] = molecular target: GlcNAc(a1-4)Gal(b1-4)GalNAc
Summary of the method: as §1

[6] = molecular target: GlcNAc(a1-4)Gal(b1-4)GlcNAc(b1-3)Gal(b1-4)GlcNAc
Summary of the method: as §1

[7] = molecular target: GlcNAc(a1-4)Gal(b1-4)GlcNAc(b1-3)Gal(b1-4)GlcNAc(b1-3)Gal(b1-4)GlcNAc
Summary of the method: as §1

[8] = molecular target: GlcNAc(b1-2)[GlcNAc(b1-4)]Man(a1-3)[GlcNAc(b1-4)][GlcNAc(b1-2)[GlcNAc(b1-6)]Man(a1-6)]Man(b1-4)GlcNAc(b1-4)[Fuc(a1-6)]GlcNAc
Summary of the method: as §1

[9] = molecular target: GlcNAc(b1-2)[GlcNAc(b1-6)]Man(a1-6)[GlcNAc(b1-2)Man(a1-3)][GlcNAc(b1-4)]Man(b1-4)GlcNAc(b1-4)GlcNAc
Summary of the method: as §1

[10] = molecular target: GlcNAc(b1-3)Gal(b1-4)GlcNAc(b1-3)Gal(b1-4)GlcNAc(b1-2)Man(a1-3)[GlcNAc(b1-3)Gal(b1-4)GlcNAc(b1-3)Gal(b1-4)GlcNAc(b1-2)Man(a1-6)]Man(b1-4)GlcNAc(b1-4)[Fuc(a1-6)]GlcNAc
Summary of the method: as §1

[11] = molecular target: GlcNAc(b1-3)Gal(b1-4)GlcNAc(b1-3)Gal(b1-4)GlcNAc(b1-3)Gal(b1-4)GlcNAc(b1-2)Man(a1-3)[GlcNAc(b1-3)Gal(b1-4)GlcNAc(b1-3)Gal(b1-4)GlcNAc(b1-3)Gal(b1-4)GlcNAc(b1-2)Man(a1-6)]Man(b1-4)GlcNAc(b1-4)GlcNAc
Summary of the method: as §1

[12] = molecular target: GlcNAc(b1-3)Gal(b1-4)GlcNAc(b1-3)Gal(b1-4)GlcNAc(b1-3)Gal(b1-4)GlcNAc(b1-2)Man(a1-3)[GlcNAc(b1-3)Gal(b1-4)GlcNAc(b1-3)Gal(b1-4)GlcNAc(b1-3)Gal(b1-4)GlcNAc(b1-2)Man(a1-6)]Man(b1-4)GlcNAc(b1-4)[Fuc(a1-6)]GlcNAc
Summary of the method: as §1

Kdn(a2-3)Gal(b1-4)GlcNAc = molecular target: Kdn(a2-3)Gal(b1-4)GlcNAc
Summary of the method: as §1

[13] = molecular target: Neu5Ac(a2-3)Gal(b1-3)GalNAc(b1-3)Gal(a1-4)Gal(b1-4)Glc
Summary of the method: as §1

[14] = molecular target: Neu5Ac(a2-3)Gal(b1-3)GalNAc(b1-4)[Neu5Ac(a2-8)Neu5Ac(a2-3)]Gal(b1-4)Glc
Summary of the method: as §1

[15] = molecular target: Neu5Ac(a2-3)Gal(b1-3)[Fuc(a1-4)]GlcNAc(b1-3)Gal(b1-4)[Fuc(a1-3)]GlcNAc
Summary of the method: as §1

[16] = molecular target: Neu5Ac(a2-3)Gal(b1-4)GlcNAc(b1-3)Gal(b1-4)GlcNAc
Summary of the method: as §1

[17] = molecular target: Neu5Ac(a2-3)Gal(b1-4)GlcNAc(b1-3)Gal(b1-4)GlcNAc(b1-3)Gal(b1-4)GlcNAc
Summary of the method: as §1

[18] = molecular target: Neu5Ac(a2-3)Gal6S(b1-4)GlcNAc
Summary of the method: as §1

[19] = molecular target: Neu5Ac(a2-6)Gal(b1-4)GlcNAc(b1-2)Man(a1-3)[Gal(b1-4)GlcNAc(b1-2)Man(a1-6)]Man(b1-4)GlcNAc(b1-4)GlcNAc
Summary of the method: as §1

[20] = molecular target: Neu5Ac(a2-6)Gal(b1-4)GlcNAc(b1-3)Gal(b1-4)GlcNAc(b1-3)Gal(b1-4)GlcNAc(b1-2)Man(a1-3)[Neu5Ac(a2-6)Gal(b1-4)GlcNAc(b1-3)Gal(b1-4)GlcNAc(b1-3)Gal(b1-4)GlcNAc(b1-2)Man(a1-6)]GalNAc
Summary of the method: as §1

[21] = molecular target: Neu5Ac(a2-6)Gal(b1-4)GlcNAc(b1-3)Gal(b1-4)[Fuc(a1-3)]GlcNAc(b1-3)Gal(b1-4)[Fuc(a1-3)]GlcNAc
Summary of the method: as §1

Neu5Ac(b2-6)GalNAc = molecular target: Neu5Ac(b2-6)GalNAc
Summary of the method: as §1

[22] = molecular target: Neu5Ac9Ac(a2-6)Gal(b1-4)GlcNAc
Summary of the method: as §1

B1: HPA (Helix pomatia), Q575S3 (protein)
chain: MWAHLTGLLLICALSLSAAQRAQTGEIDCGSDSSWPKDPSDNPNRDNTREIVKHVTFSPQFCREPKVILSVTTLDAEHTKNLRYEARLKSVSPSGLSASCYSWHDGTIYRMKLSWLAVED
glycan array binding signal (z-score) [1]: 5.04 | glycan array binding signal (z-score) [2]: 5.7 | glycan array binding signal (z-score) (Glc(b1-4)Glc): -0.26 | glycan array binding signal (z-score) (Glc(b1-6)Glc): -0.266 | glycan array binding signal (z-score) (GlcA(b1-3)Gal): -0.262 | glycan array binding signal (z-score) [3]: -0.256 | glycan array binding signal (z-score) [4]: 4.69 | glycan array binding signal (z-score) [5]: 1.46 | glycan array binding signal (z-score) [6]: 4.37 | glycan array binding signal (z-score) [7]: 4.21 | glycan array binding signal (z-score) [8]: 0.175 | glycan array binding signal (z-score) [9]: -0.24 | glycan array binding signal (z-score) [10]: -0.243 | glycan array binding signal (z-score) [11]: -0.257 | glycan array binding signal (z-score) [12]: -0.241 | glycan array binding signal (z-score) (Kdn(a2-3)Gal(b1-4)GlcNAc): -0.262 | glycan array binding signal (z-score) [13]: -0.243 | glycan array binding signal (z-score) [14]: -0.245 | glycan array binding signal (z-score) [15]: -0.209 | glycan array binding signal (z-score) [16]: -0.267 | glycan array binding signal (z-score) [17]: -0.265 | glycan array binding signal (z-score) [18]: -0.273 | glycan array binding signal (z-score) [19]: -0.261 | glycan array binding signal (z-score) [20]: -0.164 | glycan array binding signal (z-score) [21]: -0.253 | glycan array binding signal (z-score) (Neu5Ac(b2-6)GalNAc): -0.269 | glycan array binding signal (z-score) [22]: -0.274
